Data taken from PubChem BioAssay AID651610 (Broad Institute, 2012).
In all, about 360,000 compounds went through this assay and about 3,900 (1.1%) were called active. For the sample, actives were picked, then their nearest neighbours and some compounds at random. Values without a mark were called inactive.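 How the source made its calls: active means mean replicate inhibition score of at least 50 and every replicate individually at or above 50; inconclusive means only one of the two criteria met; inactive means mean below 50 and not all replicates reaching 50.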

Experiment: blockers of JRFL envelope-mediated fusion – HeLa-JRFL effector, CEM21 target cells, luciferase, primary screen (AID 651610);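 further: 0% = plate neutral controls and 100% = maraviroc near 300 nM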
Details: HeLa-JRFL Env/CEM21 cell fusion, hits give high values; at 16.7 µM unless noted
In the case of `CO[C@@H]1CN(C)C(=O)c2ccc(NC(=O)c3ccc(F)cc3)cc2OC[C@H](C)NC[C@@H]1C`, the inhibition was -0.21%. Compound `CNC[C@H]1Oc2cc(-c3ccc(OC)cc3)ccc2S(=O)(=O)N([C@H](C)CO)C[C@@H]1C` has an inhibition of 1.64%. In the case of `C[C@@H]1CCCCO[C@H](CN(C)C)[C@H](C)CN([C@@H](C)CO)C(=O)c2cc(NS(=O)(=O)c3cn(C)cn3)ccc2O1`, the inhibition was 57.7% (active). `CCOC1=C2[C@@H](CN(S(=O)(=O)c3ccc(C)cc3)[C@H]2c2ccccc2F)[C@H]2C(=O)N(Cc3ccccc3)C(=O)[C@H]2C1` showed an inhibition of 12.3% [at 12.3 µM]. In the case of `Cc1cc(CNC(=O)c2cccc([N+](=O)[O-])c2)c2ccccc2n1`, the inhibition was 60.8% [at 12.3 µM] (active). With `C[C@H](CO)N1C[C@H](C)[C@@H](CN(C)C(=O)C2CC2)Oc2cc(-c3cccc(C#N)c3)ccc2S1(=O)=O` the inhibition was 6.81%. In the case of `O=C(CCS(=O)(=O)c1ccccc1)Nc1nc2c(s1)CCCC2`, the inhibition was 60.1% [at 12.3 µM] (active). For `C[C@H]1CN([C@@H](C)CO)C(=O)Cc2cc(NS(=O)(=O)c3ccc(F)cc3)ccc2O[C@H]1CN(C)Cc1ccc(C(F)(F)F)cc1`, the inhibition was -1.59%. With `C[C@@H]1CN([C@@H](C)CO)C(=O)Cc2cc(NS(=O)(=O)c3ccc(Cl)cc3)ccc2O[C@H]1CN(C)Cc1ccc(C(F)(F)F)cc1` the inhibition was 77.5% (active). With `C[C@@H]1CCCCO[C@@H](CN(C)C(=O)Nc2ccccc2)[C@@H](C)CN([C@@H](C)CO)C(=O)c2cc(N(C)C)ccc2O1` the inhibition was -2.93%. Work on `Cc1nn(Cc2ccc(F)cc2)c(C)c1NC(=O)c1cccnc1Cl` yielded an inhibition of 0.276% [at 12.3 µM]. Compound `CCOC(=O)[C@@H]1[C@H]2COc3ccc(Br)cc3[C@H]2N2C(=O)N(c3ccc(C)cc3)C(=O)[C@@]12C` has an inhibition of -52.6% [at 12.3 µM]. With `C[C@@H]1CCCCO[C@@H](CN(C)Cc2ccc(C(F)(F)F)cc2)[C@@H](C)CN([C@H](C)CO)C(=O)c2cc(NC(=O)Nc3ccccc3)ccc2O1` the inhibition was 9.84%. For `CCCCNC(=O)C[C@@H]1C[C@@]2(C(=O)OC)CC(C)(C)CC=C2N(Cc2ccco2)C1=O`, the inhibition was 5.33% [at 12.3 µM]. Compound `Cc1cc(C)cc(N2C(=O)CSC2c2cccc([N+](=O)[O-])c2)c1` (stereo not given) has an inhibition of -6.42%. In the case of `C[C@@H]1CN([C@H](C)CO)C(=O)Cc2cc(NS(=O)(=O)c3ccc(Cl)cc3)ccc2O[C@H]1CN(C)S(=O)(=O)c1cccs1`, the inhibition was -4.91%. With `CN(C)C(=O)c1cccc(-c2cnc3sc(NCc4ccc5c(c4)OCO5)nn23)c1` the inhibition was 68.4% [at 12.3 µM] (active). For `COC(=O)CN(C(=S)Nc1ccc(Cl)cc1)C1CC(=O)N(c2ccc(OC)cc2)C1=O` (stereo not given), the inhibition was -3.79% [at 12.3 µM]. `C[C@@H]1CN([C@H](C)CO)C(=O)c2cc(-c3ccccc3F)cnc2O[C@H]1CN(C)C(=O)NC1CCCCC1` gave an inhibition of -1.88%. In the case of `COc1ccc2c3c(n(C)c2c1)[C@H](CO)N(C(=O)NC(C)C)CC31CCN(C(=O)NC(C)C)CC1`, the inhibition was 25.2%. `C[C@@H]1CN([C@@H](C)CO)C(=O)Cc2cc(NS(=O)(=O)c3ccc(Cl)cc3)ccc2O[C@H]1CN(C)CC1CCCCC1` showed an inhibition of 32.1%. In the case of `COc1ccc(C(=O)Nc2cc(S(=O)(=O)N3CCCC3)ccc2Cl)cc1`, the inhibition was -8.82% [at 12.3 µM]. In the case of `CN(C)C(=O)C[C@H]1C[C@H]2c3cc(NC(=O)Nc4ccccc4F)ccc3O[C@H]2[C@@H](CO)O1`, the inhibition was 1.88%. For `OCCN1CCN(C(=S)c2ccc(-c3ccccc3)cc2)CC1`, the inhibition was 71.3% [at 12.3 µM] (active). `Cc1noc(C)c1-c1ccc(C(=O)NCc2ccncc2)c2occc12` showed an inhibition of -7.55% [at 12.3 µM]. Work on `COc1ccc(C(CCNCc2ccccc2F)c2ccc(F)cc2)cc1` (stereo not given) yielded an inhibition of -1.51% [at 12.3 µM]. Compound `C=C1c2c(Cl)ccc(O)c2C(O)=C2C(=O)[C@]3(O)C(O)=C(C(N)=O)C(=O)[C@@H](N(C)C)[C@@H]3[C@@H](O)C12` (stereo not given in full) has an inhibition of 9.73% [at 12.3 µM]. In the case of `C[C@H](NC(=O)C[C@H]1CC[C@H]2[C@@H](COC[C@H](O)CN2C(=O)Nc2cccc(Cl)c2)O1)c1ccccc1`, the inhibition was -9.13%. With `CN(Cc1ccc(F)cc1)C(=O)CN1C(=O)c2ccccc2S1(=O)=O` the inhibition was -26% [at 12.3 µM]. `Nc1ccn(CC(=O)N2CCN(c3ccccn3)CC2)c(=O)n1` gave an inhibition of 15.1% [at 12.3 µM]. With `CC(C)NC(=O)N(C)C[C@H]1Oc2ncc(C#CC3CCCCC3)cc2C(=O)N([C@H](C)CO)C[C@@H]1C` the inhibition was 5.6%. Compound `C[C@H](CO)N1C[C@H](C)[C@H](CN(C)Cc2ccncc2)Oc2ncc(C#Cc3cccc(F)c3)cc2C1=O` has an inhibition of 7.42%. Compound `CCOc1ccc(NC(=O)CC2C(=O)N(c3ccccc3)C(=O)N2CCOC)cc1` (stereo not given) has an inhibition of -3.16% [at 12.3 µM]. For `C[C@@H]1CN([C@H](C)CO)C(=O)c2cccc(NS(=O)(=O)c3ccc(Cl)cc3)c2O[C@@H]1CN(C)Cc1ccc(Cl)c(Cl)c1`, the inhibition was 74.9% (active). Compound `C/C=C/c1ccc([C@@H]2[C@@H](CO)N(C(=O)CN(C)C)C23CN(C(=O)C2CCCC2)C3)cc1` has an inhibition of 25.3%. `C[C@H](CO)N1C[C@H](C)[C@@H](CN(C)CC2CCOCC2)Oc2ncc(C#Cc3ccc(F)cc3)cc2C1=O` gave an inhibition of 7.54%. In the case of `COc1ccc(CNC(=O)C2(CC3CC(c4ccccc4)=NO3)CCN(C(=O)c3cccc(O)c3)CC2)cc1` (stereo not given), the inhibition was 65.8% [at 12.3 µM] (active). Compound `CC(C)NC(=O)N(C)C[C@H]1Oc2ccc(NS(=O)(=O)c3cn(C)cn3)cc2CC(=O)N([C@@H](C)CO)C[C@H]1C` has an inhibition of -7.65%. For `O=C(Nc1ccc(-c2ccccc2)cc1)[C@H]1[C@H](CO)[C@H]2Cn3c(cccc3=O)[C@H]2N1CC1CC1`, the inhibition was -13.3%. For `COc1cccc(S(=O)(=O)N(C)C[C@@H]2Oc3cc(C#CCN(C)C)ccc3S(=O)(=O)N([C@@H](C)CO)C[C@@H]2C)c1`, the inhibition was -11.4%. `C[C@@H](NC(=O)C[C@@H]1CC[C@@H](NC(=O)C2CCOCC2)[C@@H](CO)O1)c1ccccc1` showed an inhibition of -27.6%. Work on `C[C@@H]1CCCCO[C@@H](CN(C)Cc2ccncc2)[C@H](C)CN([C@H](C)CO)C(=O)c2cc(NC(=O)CCC(F)(F)F)ccc2O1` yielded an inhibition of -12.7%. Compound `CN(C)CCCNC(=O)C[C@@H]1C=C[C@H](NC(=O)Cc2cccnc2)[C@H](CO)O1` has an inhibition of 12.3%. Work on `CC1CCCCN1S(=O)(=O)c1ccc(S(=O)(=O)N(CC(=O)Nc2ccccc2)Cc2cccs2)cc1` (stereo not given) yielded an inhibition of 20% [at 12.3 µM]. `O=C(Nc1ccc(C(F)(F)F)cc1)N[C@@H]1CC[C@@H](CCNC(=O)c2ccccc2F)O[C@H]1CO` showed an inhibition of -1.09%. Compound `COc1ccc(NC(=O)Nc2ccc3c(c2)C(=O)N([C@H](C)CO)C[C@H](C)[C@@H](CN(C)Cc2ccc(C(=O)O)cc2)OCCCC[C@H](C)O3)cc1` has an inhibition of -1.91%. With `COc1ccc(-c2nn(C)c(=O)c3ccccc23)cc1NC(=O)COc1ccccc1` the inhibition was 79.8% [at 12.3 µM] (active). Work on `CCOC(=O)C1Cn2c(nc3c(c2=O)C(C)(CC)Cc2ccccc2-3)S1` (stereo not given) yielded an inhibition of -68.6% [at 12.3 µM]. `O=C(CN1CCOCC1)NCC[C@H]1CC[C@@H](NC(=O)Nc2ccc(Cl)cc2)[C@@H](CO)O1` gave an inhibition of 2.67%. `Cc1noc(C)c1NC(=O)N(C)C[C@@H]1OCCCC[C@H](C)Oc2ccc(NC(=O)c3ccccc3)cc2C(=O)N([C@@H](C)CO)C[C@@H]1C` gave an inhibition of 18.4%. Work on `C[C@@H]1CCCCO[C@@H](CN(C)C(=O)Nc2ccc(C(F)(F)F)cc2)[C@H](C)CN([C@H](C)CO)C(=O)c2cc(NC(=O)C3CCCCC3)ccc2O1` yielded an inhibition of 14.1%. For `CN(C(=O)CN1C(=O)/C(=C/c2ccc(Cl)cc2)SC1=S)C1CCS(=O)(=O)C1` (stereo not given), the inhibition was 55.1% [at 12.3 µM] (active). With `COc1ccc(Cl)cc1NC(=O)CN(C)C(=O)CCCc1c[nH]c2ccccc12` the inhibition was 75.6% [at 12.3 µM] (active). `COc1ccc(S(=O)(=O)N(C)C[C@@H]2OCCCC[C@H](C)Oc3ccc(NC(=O)NC(C)C)cc3C(=O)N([C@@H](C)CO)C[C@@H]2C)cc1` showed an inhibition of 8.34%. `CSCc1nnc(NC(=O)c2ccc(S(=O)(=O)N3CCCCC3C)cc2)o1` (stereo not given) showed an inhibition of -0.826% [at 12.3 µM]. In the case of `CO[C@@H]1CN(C)C(=O)c2cc(NC(=O)c3ccc(F)cc3)ccc2OC[C@H](C)N(C(=O)CN(C)C)C[C@H]1C`, the inhibition was 6.25%. Compound `COC(=O)C[C@H]1CC[C@H](NC(=O)c2ccccc2)[C@@H](CO)O1` has an inhibition of -4.18%. With `Clc1ccc(C2CC(c3cccs3)n3ncnc3N2)cc1Cl` (stereo not given) the inhibition was 91.8% [at 12.3 µM] (active). Compound `C[C@@H]1CN([C@@H](C)CO)C(=O)c2cc(NC(=O)Nc3cccc4ccccc34)ccc2O[C@H]1CN(C)Cc1ccc(Cl)c(Cl)c1` has an inhibition of 2.97%. With `CN(C(=O)c1cccc([N+](=O)[O-])c1)c1ccccc1C(=O)NCc1ccccc1` the inhibition was 29.4% [at 12.3 µM].
